Shiga inhibitor: inhibitors of Shiga toxin in Vero cells; inhibition, % at 38.7 µM; AID 2315; Vero cells, Shiga toxin protein synthesis inhibition reporter; hit rate 9.2% among 290,000; in the data active = inhibition mostly above about 28%, no sharp cut-off; inactive = mostly below about 43%; also: 0% is about no effect
RE007 growth inh: less growth of the S. pombe RE007 Vpr strain; S. pombe RE007 Vpr strain, BacTiter-Glo ATP luminescence, 24 h; Potency, µM (series often up to 92.2 µM), for inactives: top-dose activity change, negative = less growth, hits mostly inhibitors; hit rate 0.21% among 360,000; active = well fitted falling curve with a large enough effect; inconclusive = small, poorly fitted or top-dose-only effect; inactive = no such curve, though single readings can be large or run the other way; also: potency is read from the fitted curve at half-maximal effect; % is scaled to controls: 0 for no effect and ±100 for the full control effect; nearly all actives have a fitted effect of over 50% in size
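Fission yeast strain RE007, carrying one chromosomally integrated HIV-1 vpr copy, was seeded at OD 0.01 in PMG+AL medium with 23 nL pinned compound. After 24 h at 30 °C and 99% humidity, viability was read by BacTiter-Glo luminescence.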
Giardia FBPA inh: inhibitors of Giardia lamblia fructose-1,6-bisphosphate aldolase. purified Giardia FBPA. Potency, µM (top dose mostly 59.6 µM), inactives show at the top dose activity, negative = inhibition, usual class: inhibitors. hit rate 0.71% among 290,000. AID 2451. A8B2U2; also: potency is read from the fitted curve at half-maximal effect; % is scaled to controls: 0 for no effect and ±100 for the full control effect; nearly all actives have a fitted effect of over 55% in size
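40 nM FBPA preincubated 10 min at RT with compound (up to 57.5 uM final), then substrate plus GAPDH/TPI/NAD/arsenate coupling and diaphorase/resazurin added. Fluorescence read after 20 min at RT, 525/598 nm.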
TbPYK inhibitor: blocks Trypanosoma brucei pyruvate kinase; TbPYK enzyme, Kinase-Glo Plus ATP luminescence, 45 min; hit rate 0.12% among 410,000; Q57TT1; AID 624173; Potency, µM (top dose mostly 76.8 µM), for the others: at the top dose activity, negative = inhibition, most hits filed as inhibitors; also: potency is read from the fitted curve at half-maximal effect; % is scaled to controls: 0 for no effect and ±100 for the full control effect; nearly all actives have a fitted effect of over 50% in size
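Readout: single end-point luminescence (Kinase-Glo Plus, 10 min). Reaction conditions were TbPYK/substrate plus 130 uM ADP, 45 min at RT, pH 7.2 TEA buffer. No-enzyme wells served as controls, and data were normalized before concentration-response fitting.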
LmPK inh: blocks Leishmania mexicana pyruvate kinase activity | purified LmPK, Kinase-Glo ATP luminescence, 1 h | AID 1721 | Q27686 | hit rate 0.37% among 290,000 | Potency, µM (doses to about 57.5 µM), for inactives: top-dose activity change, negative = inhibition, usual class: inhibitors; also: potency is read from the fitted curve at half-maximal effect; % is scaled to controls: 0 for no effect and ±100 for the full control effect
Target sequence (Q27686 whole entry, looked up): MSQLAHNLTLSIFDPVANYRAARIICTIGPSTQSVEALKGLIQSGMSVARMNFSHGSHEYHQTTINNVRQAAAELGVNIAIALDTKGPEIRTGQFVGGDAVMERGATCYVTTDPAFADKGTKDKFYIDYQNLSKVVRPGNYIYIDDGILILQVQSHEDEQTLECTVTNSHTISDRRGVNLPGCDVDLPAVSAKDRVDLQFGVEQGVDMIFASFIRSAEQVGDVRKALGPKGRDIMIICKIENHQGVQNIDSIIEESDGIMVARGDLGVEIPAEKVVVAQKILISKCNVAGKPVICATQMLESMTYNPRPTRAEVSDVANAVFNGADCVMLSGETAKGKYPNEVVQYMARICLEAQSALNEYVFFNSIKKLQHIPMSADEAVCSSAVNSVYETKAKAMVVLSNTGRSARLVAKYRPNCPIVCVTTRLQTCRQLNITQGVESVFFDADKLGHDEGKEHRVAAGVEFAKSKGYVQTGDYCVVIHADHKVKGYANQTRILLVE
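0.1 nM LmPK, 0.5 mM PEP, 0.1 mM ADP; 50 mM imidazole pH 7.2, 7 mM MgCl2, 50 mM KCl; 1 h RT. Kinase-Glo luminescence readout, normalized to no-enzyme (full inhibition) and uninhibited wells.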
CHX counter: counter-screen hit for Shiga toxin inhibitors, cycloheximide | cell reporter, cycloheximide protein synthesis inhibition counterscreen | max response, % | hit rate 12% among 300,000 | AID 2314; in the data active = max response mostly above about 13%, no sharp cut-off; inactive = mostly below about 14%; also: read at 38.3 µM for the half of the compounds with a filed dose; 0% is about no effect
The depositor's hits bear a star; ? = inconclusive; nt = no result shown. This is one part of a sample in which hits are shown more often than they occur. Unless noted, calls follow the shape of the dose curve; as a rule, active = well fitted curve in the direction sought with a large enough effect; inconclusive = small, poorly fitted or top-dose-only effect, or another doubt; inactive = no such curve, though single readings can be large; an effect the other way counts as inactive or inconclusive.

SMILES	Shiga inhibitor	RE007 growth inh	Giardia FBPA inh	TbPYK inhibitor	LmPK inh	CHX counter
COc1cc(NC(=O)CC(C)n2ccnc2)cc(OC)c1 (stereo not given)	-6.2	-13.5%	-9.9%	0.0%	1.2%	1.5
CC(C)(C)C(=O)Nc1ccc2oc(-c3cc(F)c(F)cc3Cl)nc2c1	58.8	-1.1%	3.4%	-8.8%	3.9%	41.9*
CCOC(=O)c1c(C)[nH]c(C(=O)CSc2nnc(C3CC3)n2N)c1C	30.3	-7.8%	-8.4%	-8.6%	5.1%	17.1*
CC(C)(C)NC(=O)N1CCN(c2nc(-c3ccccc3)ns2)CC1	107.7*	20.5%	5.4%	-3.0%	-1.7%	35.0*
CCC(CC)C(=O)Nc1cccc(C(=O)NCCc2ccccc2)c1	105.4*	-3.4%	2.8%	7.0%	0.3%	19.3*
COC(=O)CN(C)C(=O)c1ccc2nc(Cc3cccc(Cl)c3)oc2c1	nt	2.3%	22.8%	5.5%	-1.1%	50.8*
O=C(Nc1cccc2cccnc12)OCc1ccccc1	49.8	nt	nt	nt	nt	30.4*
COc1ccccc1N1CCN(/N=C/c2cc(OC)c(OC)c(OC)c2)CC1	15.1	-33.8%	-1.0%	1.3%	1.2%	9.0
Cc1cccc(C(=O)O/N=C(/c2ccccc2)c2ccncc2)c1	6.3	-3.2%	-4.3%	6.1%	0.0%	13.2
OC1CCCN(Cc2ccc3c(c2)Cc2ccccc2-3)C1 (stereo not given)	45.0	4.1%	-0.5%	1.9%	-5.6%	16.0*
O=C(/C=C/c1ccccc1Cl)Nc1cccnc1	79.8*	-11.1%	-5.3%	-1.3%	-10.4%	60.4*
Cc1ccc(NC(=O)NCC(c2ccccc2)N(C)C)cc1 (stereo not given)	67.9*	3.2%	5.7%	-0.4%	0.4%	35.1*
Cc1ccc(-c2c(C)n3c4c(=O)n(C)c(=O)n(C)c4nc3n2CCCO)cc1	nt	nt	nt	4.6%	nt	nt
O=C(Nc1ccncc1)c1ccc2ncsc2c1	nt	0.0%	nt	-2.4%	nt	nt
CCOC(=O)c1cn[nH]c1NC(=S)Nc1ccc(Cl)cc1	57.9*	-8.6%	-4.6%	-8.4%	3.9%	57.7*
CCc1ccc(Nc2n[n+](-c3ccccc3)c(-c3c(Cl)cccc3Cl)s2)cc1	-1.3	-17.1%	?	-1.7%	2.9%	0.2
CCOc1ccc(NC(=O)c2cc3ccccc3cc2OC)cc1	59.6*	-13.5%	-0.4%	4.3%	-5.8%	35.6*
Cc1ccc(C2=NOC(c3nnc(-c4ccccc4)o3)C2)cc1 (stereo not given)	nt	14.8%	nt	2.3%	nt	nt
Cc1ccc(-n2nc(C)c3c(C(=O)O)cc(C)nc32)cc1	nt	nt	nt	3.4%	nt	nt
COc1ccc(CCNC(=O)C2CC(O)CN2S(=O)(=O)c2ccc(Cl)cc2)cc1OC (stereo not given)	nt	31.6%	nt	1.1%	nt	nt
COc1ccc(C(=O)Nc2ccccc2C(=O)NCC2CCCO2)cc1 (stereo not given)	-3.0	-2.9%	-12.4%	-1.4%	-11.5%	-1.9
Cc1cc(NC(=O)c2c(Cl)cccc2Cl)no1	-2.6	8.9%	2.0%	4.9%	6.3%	-1.7
CCc1nc(SCc2ccc(Cl)cc2)n[nH]1	41.1*	0.3%	-26.8%	7.2%	-0.8%	33.4*
CC(NC(=O)c1ccc(Cn2c(=O)c3cccn3c3cccnc32)cc1)c1ccccc1 (stereo not given)	nt	nt	nt	2.5%	nt	nt
O=C1C=C(c2ccc(C(=O)O)c(Cl)c2)C[C@@H](c2ccc3c(c2)OCO3)C1	nt	17.4%	nt	-3.2%	nt	nt
SMILES	Shiga inhibitor	RE007 growth inh	Giardia FBPA inh	TbPYK inhibitor	LmPK inh	CHX counter
Cc1ccc(CCNC(=O)CCN2N=C(c3ccc(C)cc3)CCC2=O)cc1	nt	nt	nt	0.2%	nt	nt
COCCNc1ncnc2ccc(-c3ccccc3C)cc12	nt	nt	-6.4%	nt	nt	nt
Cc1ccc2c(=O)cc(C(=O)Nc3nc4ccc(Cl)cc4s3)oc2c1	nt	nt	nt	-8.6%	nt	nt
COc1ccc(NC(=O)C/C(C)=N/NC(=O)c2cccs2)c([N+](=O)[O-])c1	120.2*	-5.1%	-4.4%	-3.1%	-1.4%	60.9*
CCOc1cccc(OCCNC2CCCC2)c1	1.2	8.6%	?	-12.9%	3.0%	-2.6
COc1cccc(OCc2cc(C(=O)N3CCCC3c3ccccn3)no2)c1 (stereo not given)	61.7*	-0.8%	nt	8.1%	-7.0%	70.4*
CC(C)c1ccc(NC(=O)c2snc3ccc(Cl)cc23)cc1	74.4*	-3.3%	-12.2%	1.1%	-6.3%	39.3*

Assay outcomes as filed in PubChem BioAssay.
